Assay outcomes from PubChem.
This is a sample that favours compounds with a hit; in the whole collection about 4.2% have one here.
uPA generation – blocks generation of uPA at the cell surface; cell surface uPA generation assay, qHTS; Potency, µM (highest dose often 38.3 µM), inactives show top-dose activity change, negative = inhibition, hits mostly inhibitors; 330,000 compounds, 0.31% hits; active means well fitted inhibition curve with a large enough effect; inconclusive means small, poorly fitted or top-dose-only effect; inactive means no such curve, though single readings can be large or run the other way; tested in mouse RAW 264.7 cells; further: potency means the concentration at half of the fitted maximal effect; on the % scale 0 is the no-effect control and ±100 the full control effect; nearly all actives have a fitted effect of over 55% in size
Sfp inh – Sfp phosphopantetheinyl transferase inhibition. AID 1490. Biochemical Sfp PPTase activity, qHTS. Q9F4F7. 310,000 compounds, 3.5% hits. Potency, µM, for the others: largest response in the series, negative = inhibition, actives largely listed as inhibitors;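 further: the enzyme is Sfp with the accession as filed and its product quenches rhodamine fluorescence; potency means the concentration at half of the fitted maximal effect; 0% = enzyme reaction without inhibitor and -100% = no enzyme wells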
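Reaction rates are the 30-min fluorescence difference (ex 525, em 598 nm) in wells containing 15 nM Sfp, 5 uM rhodamine-CoA and 12.5 uM BHQ-2-YbbR at pH 7.6 with 10 mM MgCl2.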
TCR act – activators of T cell receptors. primary human leukocytes, anti-CD3, IL-2 HTRF, 48 h. Potency, µM (doses to about 9.22 µM), for inactives: at the top dose activation of IL-2 secretion, hits mostly activators. 330,000 tested, under 10 active. AID 504894; further: % of control where 0% means no effect
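HTRF read-out of IL-2 secretion: europium cryptate donor excited at 320nm, d2 acceptor emission at 665nm. Cells were primary human leukocytes incubated 48 hr with compounds and a-CD3 beads, supplying TCR signal only.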
ClpP mod – qHTS Assay for Activators of ClpP. ATP-dependent Clp protease proteolytic subunit (Bacillus subtilis (strain 168)), P80244. purified B. subtilis ClpP, FRET peptide cleavage, 20 min. Potency, µM (top dose mostly 57.5 µM), without a hit: at the highest dose activity change, negative = active. 340,000 compounds, 1.9% hits. AID 651965, 2013; active means well fitted falling curve with a large enough effect; inconclusive means small, poorly fitted or top-dose-only effect; inactive means no such curve, though single readings can be large or run the other way; further: potency means the concentration at half of the fitted maximal effect; the source files actives as falling curves though it sought activators and does not explain the sign; nearly all actives have a fitted effect of over 65% in size
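ClpP 10 microg/mL final, pH 8 Tris/KCl buffer with BSA, glycerol, Tween-20; compound pinned in; FRET-FV substrate; RT 20 min; Ex320/Em430; ΔFRET vs ADEP 5.8 microM, DMSO, no enzyme.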
* hit, by the source's call; ? = inconclusive; · = not tested or not shown; ! = not confirmed by another sample; [ ] = dose if it differs, or a comment. Unless noted, the call rests on the fitted dose curve; in most records, active means well fitted curve in the direction sought with a large enough effect; inconclusive means small, poorly fitted or top-dose-only effect, or another doubt; inactive means no such curve, though single readings can be large; an effect the other way counts as inactive or inconclusive.

SMILES | uPA generation | Sfp inh | TCR act | ClpP mod
O=[N+]([O-])c1cccc(C(=S)N2CCN(c3ccc(F)cc3)CC2)c1 | -8% | 28µM* | -2% | ·
O=C1CCCCCC1C1(O)C(=O)Nc2ccccc21 (centres undefined) | 2% | 12% | 8% | 11µM*
CCCc1cc(=O)n2[nH]c(-c3ccccc3)cc2n1 | 1% | 1% | -8%[46.1 µM] | 22µM*
Cc1cc(C)nc(NS(=O)(=O)c2ccc(NC(=O)c3nc(SC(C)C)ncc3Cl)cc2)n1 | · | · | · | 1%
O=c1cc(-c2ccccc2)oc2cc(O)c(O)c(O)c12 | ? | 28µM*! | 5% | 1%
CCCCCCC(=O)N(O)C1CC(=O)N(c2ccc(C)cc2)C1=O (centres undefined) | -11% | 20µM* | -1% | -3%
COC(=O)C1=C(C)N(C)C(C)=C(C(=O)OC)C1c1ccc(C(=O)OC)cc1 | 1% | 4% | -1% | 6%
COc1ccc(CNC(=O)CSCc2ccc(C)cc2)c(OC)c1 | · | · | · | 1%
O=C(O)CSc1nnc(COc2cccc3cccnc23)n1-c1cccc(C(F)(F)F)c1 | 1% | 20% | -3% | ·
Cc1ccc(S(=O)(=O)N2CCC(CN3C(=O)c4cccc5cccc(c45)C3=O)CC2)cc1 | 0% | 6% | 2% | 25µM*
COC(=O)c1ccc(NC2CC(=O)N(c3ccccc3C)C2=O)cc1 (centres undefined) | -1% | -17% | 5% | 1%
O=C1NCCCC2c3cc(O)c4ccccc4c3OC12N1CCCCC1 (centres undefined) | · | 20µM* | · | ·
O=C1N/C(=C/c2ccc(N3CCOCC3)cc2)C(=O)N1Cc1ccc(F)cc1 | 3% | 10% | -5% | 2%
Cc1ccc(C2=N/C(=C\N3CCCCC3)C(=O)O2)cc1 | · | 50µM* | -1% | -4%
COc1ccc(CNC(=O)c2cc(-c3ccc(C)c(C)c3)n[nH]2)cc1 | · | · | · | 0%
O=C(NCCc1ccccc1)c1c[nH]c2ccc(S(=O)(=O)Nc3ccccc3F)cc2c1=O | · | · | · | -7%
CCCCN=Cc1c(C)[nH]n(-c2ccccc2)c1=S | 4% | 10µM* | -1% | 0%
COCCNCC(=O)Nc1nc(C)cs1 | -12% | 45µM* | 3% | ·
CCCCCCCCCCCCCCCCCCN(CCCCCCCCCCCCCCCCCC)c1ccc(/C=C/c2ccc(C=O)cc2)cc1 | · | · | · | 1%
COc1ccc(C2C(C#N)=C(N)Oc3cc(N)ccc32)cc1 (centres undefined) | 5% | 15% | · | 0%
Cc1cnc2ccccc2c1/C=C/c1ccc(N(C)C)cc1 | · | · | · | 0%
COc1ccc(NC(=O)C(=O)NCCc2csc3nc(-c4ccccc4F)nn23)cc1OC | · | · | · | -1%
Cn1c(=O)c2[nH]c(-c3ccccc3Cl)c(O)c2n(C)c1=O | 0% | ? | 3%[46.1 µM] | -3%
CC(=O)N1CCN(c2csc3ccc(F)cc3c2=O)CC1 | · | · | · | -20%
COC(=O)Cc1[nH]nc2c1C(c1cccc(OC)c1OC)C(C#N)=C(N)O2 (centres undefined) | -1% | ? | 1% | 28µM*
SMILES | uPA generation | Sfp inh | TCR act | ClpP mod
S=C(Nc1ccc(Br)cc1Cl)Nn1cnnc1 | 1% | 22µM* | -4% | -3%
COc1cc2c(c(OC)c1OC)-c1ccc(SC)c(=O)cc1C(NC=O)CC2 (centres undefined) | -11% | · | 3% | -1%
Cc1ccc(CN2CCc3[nH]c(=S)[nH]c(=O)c3C2)cc1 | 11% | -13% | -10% | -25%
C=CCOc1cccc(/C=C2\C(=O)N(Cc3ccc(C)cc3)C(C)=C2C(=O)OC)c1 | -6% | 11% | -6% | ·
Cc1cccn2c(=O)c3cc(C(=O)NCCCN4CCCC4=O)n(C)c3nc12 | -7% | -4% | 1% | 16µM*
CCOc1ccc2[nH]c(C)c(CN(C)C)c(=O)c2c1 | 4% | 7% | -1% | 16µM*
CC1=C(CC(=O)c2ccc(Cl)cc2)C(=O)c2ccccc2C1=O | · | 45µM* | 0% | -1%
Cc1ccc(OCc2nn3c(-c4ccco4)nnc3s2)cc1 | 2% | 6% | 6% | -2%
O=C(NC(=S)Nc1ccc(N2CCOCC2)cc1)c1cncc(Br)c1 | 10% | 56µM* | 2%[46.1 µM] | 1%
COc1ccc(Nc2oc(/C=C/c3cc(OC)c(OC)c(OC)c3)nc2C#N)cc1 | · | · | · | 4%
Oc1c(C(c2ccco2)N2CCOCC2)sc2ncnn12 (centres undefined) | 0% | 40µM* | 2% | 0%
CCSc1nc2ccccc2n1C(=O)/C=C\c1ccc(OC)c(OC)c1 | -12% | 50µM* | -2% | -27%
CN(C)CC/C=C1\c2cc(F)ccc2CSc2ccccc21 | ? | 79µM* | 0%[46.1 µM] | 0%
c1cn2c(NC3CCCC3)c(-c3ccc(N4CCOCC4)cc3)nc2cn1 | 5.6µM* | 19% | -7% | -2%
COc1ccc(C(C(=O)NCc2ccccc2)N(C(=O)Cn2nnc3ccccc32)c2cccc(OC)c2)cc1 (centres undefined) | · | · | · | 1%
O=S(=O)(c1cccc(C(F)(F)F)c1)n1c(/C=C/c2ccccc2)nc2ccccc21 | · | · | · | 5%
Cc1ccc(N2C(=O)CC(N(O)C3CC(=O)N(c4ccc(C)cc4)C3=O)C2=O)cc1 (centres undefined) | 2% | 17% | -1% | 3%
CC1(C)C(=O)NC2=C1C(=O)C(=O)c1ccccc12 | · | 50µM*! | · | ·
Cc1ccc(-c2cc(C(=O)Nc3cc([N+](=O)[O-])ccc3C)no2)cc1F | · | · | · | 1%
COCCNC(=S)NNc1ccc(Cl)c(C(=O)O)c1 | 3% | 4µM* | -6% | -3%
COc1cccc(N2CCN(C(=O)Cn3c(-c4cccs4)cc4ccccc43)CC2)c1 | · | · | · | 16µM*
CCO/C(C)=C1/SC(=S)NC1=O | 0% | 32µM* | -26% | -1%
O=C(Cn1c2ccccc2c2nc3n(c(=O)c21)CCS3)Nc1ccccc1C(F)(F)F | 7% | -18% | 1% | ·
Cc1noc(C)c1C(=O)OCC(=O)NC(=O)c1ccc(C(C)(C)C)cc1 | · | · | · | 1%
Cc1ccc(CN(Cc2ccco2)C(=S)NCC(=O)NCc2cccnc2)cc1 | -6% | 22µM* | -3% | ·
SMILES | uPA generation | Sfp inh | TCR act | ClpP mod
CC1(C)CC(=O)C2=C(C1)c1c(ccc3ccccc13)NC2c1ccc(Br)o1 (centres undefined) | -13% | 20% | -2% | 13µM*
CC(=O)O[C@H]1C(=O)[C@]2(C)[C@H]([C@H](OC(=O)c3ccccc3)[C@]3(O)C[C@H](OC(=O)[C@H](O)[C@@H](NC(=O)c4ccccc4)c4ccccc4)C(C)=C1C3(C)C)[C@]1(OC(C)=O)CO[C@@H]1C[C@@H]2O | 10% | · | 1% | 0%
Cc1ccc(-n2c(-c3cc(C)n(C)n3)n[nH]c2=S)cc1 | 2% | ? | -6% | -2%
COc1ccc(-n2nc([N+](=O)[O-])c(=NCCCN3CCCC3=O)n2O)cc1 | 11µM* | 18% | -8% | -1%
CC(C)c1ccc(NC(=O)c2snc3ccc(Cl)cc23)cc1 | -12% | -1% | 1%[46.1 µM] | -7%
N#Cc1c(-c2ccccc2)[nH]c(=S)[nH]c1=O | 3% | 50µM* | 4% | -1%
CN1C(=O)/C(=C2/C=Cc3ccccc3N2CCCS(=O)(=O)O)SC1=S | 3% | -17% | 6% | 22µM*
CCN(CC)c1nc2ccccc2c(N)c1-c1ccccc1 | -12% | 79µM* | 0% | -12%
Cc1cccc(OCc2ccc(-c3nc(C#N)c(NCCN(C)C)o3)o2)c1 | · | · | · | 4%
Cc1cc[n+](C2CCCCC2)c2ccccc12 | · | · | · | -3%
COc1ccc(CC2=CC(=O)c3ccccc3C2=O)cc1 | ? | 25µM* | 1% | -1%
